The results in this text go back to ChEMBL document CHEMBL3988442, “University of Dundee, Small-Polar-MMV Screening Library” (2021).

Structures are written as SMILES. For some of these results: Potency and affinity values are given separately.

Common to all, as to parameters: scale not given: direction of the effect not stated beside the values
Experiment [1] has as its target Protein translocase subunit SecA (Escherichia coli (strain K12)) (UniProt P10408). As to the kind of experiment: Assay to Identify E. coli SecA ATPase Inhibitors. The settings on record: 30 µM. Type of experiment: functional.
Experiment [2] has as its target T1, Ubiquitin-activating enzyme e1, putative (Leishmania donovani (strain BPK282A1)) (UniProt E9BSI1).
T1 sequence (whole entry): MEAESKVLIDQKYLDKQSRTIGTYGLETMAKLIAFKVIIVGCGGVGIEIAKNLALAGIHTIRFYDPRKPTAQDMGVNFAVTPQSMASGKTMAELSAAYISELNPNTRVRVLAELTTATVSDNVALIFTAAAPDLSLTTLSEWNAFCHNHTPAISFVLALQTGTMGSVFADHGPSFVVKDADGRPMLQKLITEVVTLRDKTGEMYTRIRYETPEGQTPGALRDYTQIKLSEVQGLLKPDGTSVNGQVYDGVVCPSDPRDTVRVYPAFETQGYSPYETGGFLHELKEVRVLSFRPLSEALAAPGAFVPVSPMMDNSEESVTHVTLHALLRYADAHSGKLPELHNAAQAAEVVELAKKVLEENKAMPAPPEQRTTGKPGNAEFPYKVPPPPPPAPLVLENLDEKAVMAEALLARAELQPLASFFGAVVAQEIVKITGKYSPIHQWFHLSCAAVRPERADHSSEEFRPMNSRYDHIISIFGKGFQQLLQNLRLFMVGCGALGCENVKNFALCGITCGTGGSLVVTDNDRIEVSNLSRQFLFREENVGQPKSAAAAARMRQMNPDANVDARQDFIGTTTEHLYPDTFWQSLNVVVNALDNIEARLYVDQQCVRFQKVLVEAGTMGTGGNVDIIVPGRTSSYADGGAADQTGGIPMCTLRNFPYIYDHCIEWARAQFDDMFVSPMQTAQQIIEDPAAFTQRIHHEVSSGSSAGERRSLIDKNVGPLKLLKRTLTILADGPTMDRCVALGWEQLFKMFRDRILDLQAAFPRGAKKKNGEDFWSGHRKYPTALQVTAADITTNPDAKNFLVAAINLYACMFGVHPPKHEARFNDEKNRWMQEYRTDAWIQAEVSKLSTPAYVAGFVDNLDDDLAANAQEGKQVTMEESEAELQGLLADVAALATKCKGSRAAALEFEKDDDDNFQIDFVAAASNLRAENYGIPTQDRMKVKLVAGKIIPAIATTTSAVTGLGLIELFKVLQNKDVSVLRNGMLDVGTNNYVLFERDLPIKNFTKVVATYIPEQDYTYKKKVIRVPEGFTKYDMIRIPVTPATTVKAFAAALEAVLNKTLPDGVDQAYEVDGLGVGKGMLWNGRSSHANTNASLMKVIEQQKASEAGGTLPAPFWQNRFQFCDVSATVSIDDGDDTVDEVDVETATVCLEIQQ
As to the kind of experiment: Leishmania donovani Ubiquitin Activating Enzyme (LdE1). Format: functional. Particulars: 30 µM.

Experiment [3] has as its target AMP-activated protein kinase, AMPK (Homo sapiens) (UniProt P54646+O43741+P54619+Q9UGJ0+Q9Y478+Q13131+Q9UGI9). As to the kind of experiment: AMP-dependent Kinase enzyme assay. An in vitro enzyme assay that detects ADP turnover that is directly proportional to AMPK activity. This uses naive AMPK that is activated during the assay with MK-8722. Type of experiment: functional. The settings on record: 30 µM.

Experiment [4] concerns the target Sialic acid-binding Ig-like lectin 9 (Homo sapiens) (UniProt Q9Y336). As to the kind of experiment: Hs-Siglec9 ALPHAscreen SOP 20170721. The settings on record: 10 µM.
The subject of another experiment is Trypanosoma cruzi. As to the kind of experiment: Trypanosoma cruzi phosphomannomutase and mannose-1-phosphate guanylyltransferase assay. Type of experiment: functional. The settings on record: 10 µM.
For experiment [5], the target named is T2, Arginase-2, mitochondrial (Homo sapiens) (UniProt P78540).
T2 sequence (whole entry): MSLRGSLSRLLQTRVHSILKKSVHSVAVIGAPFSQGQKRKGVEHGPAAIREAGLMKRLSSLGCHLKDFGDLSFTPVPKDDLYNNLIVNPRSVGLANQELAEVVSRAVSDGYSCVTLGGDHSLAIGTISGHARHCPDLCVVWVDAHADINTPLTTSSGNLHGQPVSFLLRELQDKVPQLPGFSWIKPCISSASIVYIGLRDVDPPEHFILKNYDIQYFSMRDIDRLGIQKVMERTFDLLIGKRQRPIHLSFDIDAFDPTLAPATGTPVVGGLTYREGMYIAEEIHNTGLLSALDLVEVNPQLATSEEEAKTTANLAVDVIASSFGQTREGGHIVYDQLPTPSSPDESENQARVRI
As to the kind of experiment: in vitro enzyme assay to detect the production of urea directly proportional to the activity of Arginase II. Further: in the data most compounds retested in dose-response had high values. Type of experiment: functional. The settings on record: 33.3 µM.

For experiment [6], the target named is T3, Proteasome subunit beta (Trypanosoma cruzi) (UniProt O96673).
T3 sequence (whole entry): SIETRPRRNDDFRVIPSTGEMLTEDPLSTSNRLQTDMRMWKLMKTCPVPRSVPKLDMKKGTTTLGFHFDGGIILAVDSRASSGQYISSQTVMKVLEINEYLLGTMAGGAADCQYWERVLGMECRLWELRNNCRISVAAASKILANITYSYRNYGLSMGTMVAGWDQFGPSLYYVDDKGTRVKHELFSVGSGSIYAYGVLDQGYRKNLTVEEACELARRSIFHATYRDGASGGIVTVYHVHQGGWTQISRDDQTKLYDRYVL
As to the kind of experiment: Trypanosoma cruzi proteasome chymotrypsin-like activity (TcProtChymo) assay. Further: in the data most compounds retested in dose-response had high values. Format: functional. The settings on record: 9.37 µM.

The species entered for another experiment is Homo sapiens. As to the kind of experiment: To identify inhibition of the IFN signalling (Jak-Stat) pathway via expression of an eGFP reporter gene under the control of an IFN-stimulated response element (ISRE) containing MxA promoter. Format: functional. The settings on record: 30 µM.
Experiment [7] has as its target T4, Tyrosyl-tRNA synthetase, putative (Trypanosoma cruzi (strain CL Brener)) (UniProt Q4DSP6).
T4 sequence (whole entry): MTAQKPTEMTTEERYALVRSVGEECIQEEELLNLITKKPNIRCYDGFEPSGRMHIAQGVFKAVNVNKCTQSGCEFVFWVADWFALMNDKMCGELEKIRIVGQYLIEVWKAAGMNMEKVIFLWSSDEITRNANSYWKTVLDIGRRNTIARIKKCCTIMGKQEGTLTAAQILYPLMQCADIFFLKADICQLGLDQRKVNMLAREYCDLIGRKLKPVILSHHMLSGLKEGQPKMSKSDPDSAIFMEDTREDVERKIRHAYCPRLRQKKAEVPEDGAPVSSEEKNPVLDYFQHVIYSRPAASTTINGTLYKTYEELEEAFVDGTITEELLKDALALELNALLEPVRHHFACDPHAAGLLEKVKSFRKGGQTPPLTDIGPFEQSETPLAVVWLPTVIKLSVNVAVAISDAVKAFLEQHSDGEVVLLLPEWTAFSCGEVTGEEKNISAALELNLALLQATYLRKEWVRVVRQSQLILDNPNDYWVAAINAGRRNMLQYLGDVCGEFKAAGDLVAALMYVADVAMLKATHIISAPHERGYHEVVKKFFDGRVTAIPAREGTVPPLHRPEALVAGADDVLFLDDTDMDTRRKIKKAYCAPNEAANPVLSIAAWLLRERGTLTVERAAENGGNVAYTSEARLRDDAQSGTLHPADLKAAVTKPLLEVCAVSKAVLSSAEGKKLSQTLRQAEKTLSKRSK
As to the kind of experiment: Trypanosoma cruzi tyrosyl tRNA synthetase (TcYRS) _High Tyrosine SOP. Further: in the data most compounds retested in dose-response had high values. Type of experiment: functional. The settings on record: 30 µM.

Experiment [8] concerns the target T4, Tyrosyl-tRNA synthetase, putative (Trypanosoma cruzi (strain CL Brener)). As to the kind of experiment: Trypanosoma cruzi tyrosyl tRNA synthetase (TcYRS) SOP. Format: functional. The settings on record: 30 µM.
Experiment [9] deals with Chromo domain-containing protein 1 (Saccharomyces cerevisiae (strain ATCC 204508 / S288c) (Baker's yeast)) (UniProt P32657). As to the kind of experiment: ScCHD-1 Enzyme Inhibition Assay. Further: in the data most compounds retested in dose-response had high values. Type of experiment: functional. Particulars: 30 µM.
Sequence of Chromo domain-containing protein 1 (Saccharomyces cerevisiae (strain ATCC 204508 / S288c) (Baker's yeast)) (P32657 whole entry, the tested form may be a part): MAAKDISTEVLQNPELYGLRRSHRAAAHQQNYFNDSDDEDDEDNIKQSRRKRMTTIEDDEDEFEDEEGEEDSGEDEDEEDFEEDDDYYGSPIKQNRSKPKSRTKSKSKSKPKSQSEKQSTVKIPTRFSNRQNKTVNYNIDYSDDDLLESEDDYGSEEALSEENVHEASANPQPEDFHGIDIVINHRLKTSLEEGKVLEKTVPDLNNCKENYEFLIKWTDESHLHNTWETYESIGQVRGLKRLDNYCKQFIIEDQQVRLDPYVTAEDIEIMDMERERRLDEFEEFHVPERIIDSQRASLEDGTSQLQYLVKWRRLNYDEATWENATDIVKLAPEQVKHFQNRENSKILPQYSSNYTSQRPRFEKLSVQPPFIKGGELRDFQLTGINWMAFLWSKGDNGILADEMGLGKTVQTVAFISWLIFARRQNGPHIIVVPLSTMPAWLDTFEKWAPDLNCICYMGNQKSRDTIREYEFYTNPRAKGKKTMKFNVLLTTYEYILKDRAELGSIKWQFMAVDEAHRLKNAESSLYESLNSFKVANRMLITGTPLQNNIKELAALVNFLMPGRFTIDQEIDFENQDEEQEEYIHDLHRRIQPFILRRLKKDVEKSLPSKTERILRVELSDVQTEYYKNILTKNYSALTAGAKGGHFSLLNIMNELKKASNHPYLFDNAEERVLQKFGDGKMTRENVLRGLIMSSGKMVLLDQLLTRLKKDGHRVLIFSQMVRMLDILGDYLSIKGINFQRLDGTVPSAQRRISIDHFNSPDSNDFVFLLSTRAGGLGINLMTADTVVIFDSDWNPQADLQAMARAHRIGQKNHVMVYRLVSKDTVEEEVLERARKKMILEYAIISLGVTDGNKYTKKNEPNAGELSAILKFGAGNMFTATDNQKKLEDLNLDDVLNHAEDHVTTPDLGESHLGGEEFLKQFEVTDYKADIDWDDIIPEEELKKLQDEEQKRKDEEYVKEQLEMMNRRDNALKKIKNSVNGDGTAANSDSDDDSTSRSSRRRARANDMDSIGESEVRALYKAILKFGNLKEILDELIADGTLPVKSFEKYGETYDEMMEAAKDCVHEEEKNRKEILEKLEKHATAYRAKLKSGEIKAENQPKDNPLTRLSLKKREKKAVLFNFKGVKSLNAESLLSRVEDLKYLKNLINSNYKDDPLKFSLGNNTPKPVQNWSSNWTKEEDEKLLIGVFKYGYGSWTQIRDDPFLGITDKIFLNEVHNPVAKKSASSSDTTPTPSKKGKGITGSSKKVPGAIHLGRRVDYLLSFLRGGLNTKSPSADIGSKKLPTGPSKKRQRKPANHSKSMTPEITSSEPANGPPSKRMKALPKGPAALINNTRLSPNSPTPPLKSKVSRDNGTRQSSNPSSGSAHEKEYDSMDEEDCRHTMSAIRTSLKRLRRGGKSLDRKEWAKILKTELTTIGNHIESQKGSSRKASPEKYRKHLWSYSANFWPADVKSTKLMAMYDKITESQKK

Sequence of Sialic acid-binding Ig-like lectin 9 (Homo sapiens) (Q9Y336 whole entry): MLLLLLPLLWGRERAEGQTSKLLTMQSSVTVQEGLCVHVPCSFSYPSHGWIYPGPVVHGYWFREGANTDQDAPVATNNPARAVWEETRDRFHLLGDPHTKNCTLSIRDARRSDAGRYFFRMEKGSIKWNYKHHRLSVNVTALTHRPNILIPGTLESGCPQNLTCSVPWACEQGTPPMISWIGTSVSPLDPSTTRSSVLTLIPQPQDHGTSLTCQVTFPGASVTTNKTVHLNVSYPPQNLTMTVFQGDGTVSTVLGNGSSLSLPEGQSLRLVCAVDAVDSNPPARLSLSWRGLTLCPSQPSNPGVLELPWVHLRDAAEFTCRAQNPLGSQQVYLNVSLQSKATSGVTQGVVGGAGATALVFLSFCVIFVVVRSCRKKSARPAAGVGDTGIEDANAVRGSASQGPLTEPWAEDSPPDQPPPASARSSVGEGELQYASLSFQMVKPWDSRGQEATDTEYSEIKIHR
Sequence of Protein translocase subunit SecA (Escherichia coli (strain K12)) (P10408 whole entry): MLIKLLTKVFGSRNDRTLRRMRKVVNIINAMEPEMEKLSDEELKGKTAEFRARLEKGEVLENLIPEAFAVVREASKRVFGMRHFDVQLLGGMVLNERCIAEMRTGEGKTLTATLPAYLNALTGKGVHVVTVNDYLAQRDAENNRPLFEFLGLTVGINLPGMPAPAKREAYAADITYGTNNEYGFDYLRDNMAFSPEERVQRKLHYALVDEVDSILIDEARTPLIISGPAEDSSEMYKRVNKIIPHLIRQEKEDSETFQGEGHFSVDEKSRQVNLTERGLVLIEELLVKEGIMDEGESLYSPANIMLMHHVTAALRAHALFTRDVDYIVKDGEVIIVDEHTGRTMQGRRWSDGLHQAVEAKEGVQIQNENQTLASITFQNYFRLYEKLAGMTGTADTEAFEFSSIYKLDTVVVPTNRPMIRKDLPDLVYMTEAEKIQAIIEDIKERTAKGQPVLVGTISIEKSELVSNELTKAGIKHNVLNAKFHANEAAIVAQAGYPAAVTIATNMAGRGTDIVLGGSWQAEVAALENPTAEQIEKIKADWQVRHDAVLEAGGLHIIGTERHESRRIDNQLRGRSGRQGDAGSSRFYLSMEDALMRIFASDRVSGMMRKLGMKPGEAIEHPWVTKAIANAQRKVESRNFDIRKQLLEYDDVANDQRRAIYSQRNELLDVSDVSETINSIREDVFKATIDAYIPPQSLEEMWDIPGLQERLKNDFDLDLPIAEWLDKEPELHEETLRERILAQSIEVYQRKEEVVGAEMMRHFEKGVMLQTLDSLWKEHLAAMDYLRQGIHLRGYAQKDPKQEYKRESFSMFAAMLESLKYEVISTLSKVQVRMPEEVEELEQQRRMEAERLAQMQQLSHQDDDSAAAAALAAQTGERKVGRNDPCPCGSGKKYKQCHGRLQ

For the compound `CC(NC(=O)NCCCn1ccnc1)c1ccc2c(c1)CCC(=O)N2` (stereo unspecified), the Percent Effect in experiment [1] is -5.85%; in [2] it was 22.8%; in experiment [3] it was 0.7%; in [4], -8%; in the experiment with Trypanosoma cruzi, 8.4%; in [5] it was -2.66%. In addition, the Percent Effect in [6] was 13%; in the experiment listed under Homo sapiens it was 10.8%; in [7], 5.42%; in experiment [8] it was 24.1%; in experiment [9], -6.95%.

In the case of `CN(C)CC(=O)N1CCOCC2(C1)CN(c1ccccc1)C(=O)CO2` (stereo unspecified), the Percent Effect in experiment [1] is 1.58%; in experiment [2], 8%; in experiment [3], 11.2%; in experiment [4], -1.53%; in the experiment with Trypanosoma cruzi, -4.05%; in [5] it was -56.8%. The Percent Effect was 3.08% in [6]; -9.58% in the experiment listed under Homo sapiens; 5.21% in [7]; -22.5% in experiment [8]; -7.95% in experiment [9].

On to `CC(C)Oc1ncccc1CNC(=O)N1CCC(C(N)=O)C1` (stereo unspecified), for which the Percent Effect in [1] was -6.99%; in [2], 5.26%; in experiment [3], -1.63%; in experiment [4] it was 3.84%; in the experiment with Trypanosoma cruzi it was -4.51%; in [5], 2.68%. In addition, the Percent Effect in experiment [6] is 2%; in the experiment listed under Homo sapiens, 23.8%; in [7], 1.47%; in experiment [8], 7.32%; in [9], -0.235%.

Take `Cc1nc(C)c(C(=O)NCCNC(=O)Cc2cccc(F)c2)s1`: the Percent Effect in [1] is -3.25%; in [2], 16.2%; in [3] it was -2.81%; in experiment [4] it was 1.34%; in the experiment on Trypanosoma cruzi, 0.464%; in experiment [5], 0.924%. In addition, the Percent Effect is 17.8% in experiment [6]; 17.9% in the experiment listed under Homo sapiens; 9.9% in [7]; 18.3% in experiment [8]; -4.49% in [9].

In the case of `CC(=O)c1cc(CN2C[C@H]3CC[C@@H]2CN(S(=O)(=O)N(C)C)C3)cs1`, the Percent Effect in experiment [1] is -5.56%; in [2] it was 15.3%; in experiment [3], -10.7%; in experiment [4], 36%; in the experiment with Trypanosoma cruzi, 7.68%; in experiment [5] it was 6.18%. For the same compound, the Percent Effect was 5.96% in [6]; 4.65% in the experiment filed under Homo sapiens; 7.37% in [7]; 10.3% in [8]; -3.04% in experiment [9].

With `Cc1csc(C2CCCCN2C(=O)CN(C)Cc2ccccc2)n1` (stereo unspecified), the Percent Effect in experiment [1] was -1.2%; in experiment [2], -1.27%; in experiment [3], 11%; in experiment [4], 7.48%; in the experiment on Trypanosoma cruzi, -1.33%; in experiment [5] it was 3.23%. Also, the Percent Effect is 0.515% in experiment [6]; -0.936% in the experiment filed under Homo sapiens; 1.04% in [7]; 2.53% in experiment [8]; 7.65% in experiment [9].

On to `CCOCC(=O)N1C[C@@H](NC(C)=O)[C@H](c2ccc(OC)cc2)C1`, for which the Percent Effect in experiment [1] was -0.132%; in experiment [2], 5.33%; in [3], -8.83%; in [4], 9.11%; in the experiment on Trypanosoma cruzi it was 2.63%; in experiment [5] it was 18.8%. Further, the Percent Effect in experiment [6] was 15.2%; in the experiment listed under Homo sapiens, 14.1%; in experiment [7], 7.1%; in [8] it was 18.5%; in [9] it was -1.7%.

`c1coc(-c2noc(CN3CC(n4cccn4)C3)n2)c1`: the Percent Effect in experiment [1] is -5.48%; in experiment [2], 7.79%; in [3], 3%; in [4], -4.91%; in the experiment on Trypanosoma cruzi, 0.49%; in experiment [5] it was 1.05%. The Percent Effect in experiment [6] was 2.18%; in the experiment listed under Homo sapiens, 19.4%; in [7] it was 3.81%; in [8], 9.41%; in experiment [9], -11.1%.

`Cc1cccc2c1cnn2CCCNC(=O)CCCC(=O)O`: the Percent Effect in experiment [1] was -1.56%; in experiment [2], 5.2%; in experiment [3] it was 4.98%; in experiment [4], 7.89%; in the experiment on Trypanosoma cruzi it was 4.42%; in [5], -112%. In addition, the Percent Effect is 0% in [6]; 2.46% in the experiment filed under Homo sapiens; 4.3% in experiment [7]; 16.1% in experiment [8]; -2.54% in experiment [9].

For `O=C(CN1CCOC(Cn2cccn2)C1)NCc1cccs1` (stereo unspecified), the Percent Effect is 0.0678% in experiment [1]; -2.7% in experiment [2]; -5.7% in experiment [3]; 11.3% in experiment [4]; 1.58% in the experiment with Trypanosoma cruzi; -0.924% in experiment [5]. In addition, the Percent Effect in experiment [6] was 1.98%; in the experiment listed under Homo sapiens, -5.12%; in [7], 0.99%; in experiment [8], 3.66%; in experiment [9], -4.1%.

With `N#Cc1ccccc1CN1C[C@@H]2CC[C@H](C1)N(CC1CC1)C2=O`, the Percent Effect in experiment [1] is -0.53%; in experiment [2] it was 13.5%; in experiment [3] it was -0.476%; in experiment [4], 12.4%; in the experiment on Trypanosoma cruzi, 1.74%; in experiment [5] it was 2.38%. Also, the Percent Effect is 13.4% in [6]; 4.71% in the experiment listed under Homo sapiens; 4.76% in experiment [7]; 14.6% in [8]; -0.908% in experiment [9].
